Test results taken from PubChem BioAssay.
Results filed as inconclusive are left out. The list shows a part of the results. Active and inactive are the calls of the source.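 Rule for the calls, unless noted: active = GFP response above 150% of the DMSO control; inconclusive = fewer than 70 events counted in any yeast strain; inactive = the rest.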

How the values were obtained:
[1] = molecular target: Regulator of G-protein signaling 16 (Homo sapiens) (UniProt O15492); assay: small molecules altering RGS protein interactions with GNAO1 – biochemical, multiplexed beads, flow cytometry, RGS4/7/8/16/19, primary screen (AID 1504); conditions: multiplexed bead flow cytometry, measured here: RGS16 interaction, at 10 µM;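 note: fluorescently labeled Galpha-o bound to GDP with aluminium fluoride binding biotinylated RGS beads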
[2] = molecular target: Regulator of G-protein signaling 19 (Homo sapiens) (UniProt P49795); assay: as above; conditions: multiplexed bead flow cytometry, measured here: RGS19 interaction, at 10 µM
[3] = molecular target: Regulator of G-protein signaling 7 (Homo sapiens) (UniProt P49802); assay: as above; conditions: multiplexed bead flow cytometry, measured here: RGS7 interaction, at 10 µM
[4] = molecular target: Regulator of G-protein signaling 8 (Homo sapiens) (UniProt P57771); assay: as above; conditions: multiplexed bead flow cytometry, measured here: RGS8 interaction, at 10 µM
[5] = interference with biotin-avidin bead interaction – biochemical, flow cytometry, bead-based, counter-screen for RGS protein interaction modulators (AID 1783;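 active = inhibition above 50%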;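 note: median green fluorescence of gated singlet beads compared with DMSO control wells; 0% = DMSO wells and 100% = complete loss of bead fluorescence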); conditions: streptavidin beads, fluorescein-biotin binding; at 10 µM, stronger effect = higher value
[6] = molecular target: Guanine nucleotide-binding protein G(o) subunit alpha (Homo sapiens) (UniProt P09471); assay: retest of RGS8-Galphao interaction hits – biochemical, multiplexed bead flow cytometry, single concentration, confirmation (AID 1836; in the data active = binding response below about 72% or above about 130%; inactive = in between;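 note: Galphao activated as GDP AlF4 complex before binding bead RGS8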); conditions: bead-based flow cytometry RGS8-Galphao binding, fluorescence; at 10 µM; actives lie on both sides
Guanine nucleotide-binding protein G(o) subunit alpha (Homo sapiens), sequence (P09471 whole entry, looked up): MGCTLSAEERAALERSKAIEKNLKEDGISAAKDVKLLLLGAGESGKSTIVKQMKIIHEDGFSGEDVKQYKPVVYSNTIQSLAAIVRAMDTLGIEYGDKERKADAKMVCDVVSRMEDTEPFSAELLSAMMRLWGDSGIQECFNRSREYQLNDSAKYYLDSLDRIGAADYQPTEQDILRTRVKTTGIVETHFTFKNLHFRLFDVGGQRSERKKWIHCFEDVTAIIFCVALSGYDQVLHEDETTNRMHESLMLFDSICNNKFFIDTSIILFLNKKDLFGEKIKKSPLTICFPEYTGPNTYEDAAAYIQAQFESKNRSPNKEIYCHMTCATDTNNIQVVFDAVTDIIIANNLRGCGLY

[7] = molecular target: Guanine nucleotide-binding protein G(o) subunit alpha (Homo sapiens) (UniProt P09471); assay: retest of RGS7-Galphao interaction hits – biochemical, multiplexed bead flow cytometry, single concentration, confirmation (AID 1837; in the data active = response below about 75% or above about 130%; inactive = in between;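 note: fluorescent Galphao activated with GDP and aluminum fluoride binding bead-coupled RGS7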); conditions: bead-based flow cytometry RGS7-Galphao binding; at 10 µM; actives lie on both sides
[8] = molecular target: Regulator of G-protein signaling 16 (Homo sapiens) + Guanine nucleotide-binding protein G(o) subunit alpha (Homo sapiens) (UniProt O15492+P09471); assay: RGS16 and Galphao interaction regulators – biochemical, single concentration, multiplexed bead flow cytometry, confirmation (AID 1838; in the data active = response below about 74% or above about 130%; inactive = in between;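 note: Galphao activated as the GDP aluminium fluoride complex binding bead-coupled RGS16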); conditions: bead-based flow cytometry, at 10 µM, actives lie on both sides
Regulator of G-protein signaling 16 (Homo sapiens) + Guanine nucleotide-binding protein G(o) subunit alpha (Homo sapiens), sequence (O15492 whole entry, looked up): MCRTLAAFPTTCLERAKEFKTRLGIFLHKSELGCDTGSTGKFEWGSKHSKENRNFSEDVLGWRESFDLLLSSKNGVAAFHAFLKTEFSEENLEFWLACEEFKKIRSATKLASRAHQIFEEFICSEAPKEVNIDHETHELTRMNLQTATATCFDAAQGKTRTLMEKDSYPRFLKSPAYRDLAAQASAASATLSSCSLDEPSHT
Regulator of G-protein signaling 16 (Homo sapiens) + Guanine nucleotide-binding protein G(o) subunit alpha (Homo sapiens), sequence (P09471 whole entry, looked up): as the sequence (P09471 whole entry, looked up) above

[9] = molecular target: Guanine nucleotide-binding protein G(o) subunit alpha (Homo sapiens) (UniProt P09471); assay: RGS4 and Galphao interaction regulators – biochemical, single concentration, multiplexed bead flow cytometry, confirmation (AID 1840; in the data active = binding response below about 74% or above about 130%; inactive = in between); conditions: at 10 µM, actives lie on both sides
[10] = molecular target: Guanine nucleotide-binding protein G(o) subunit alpha (Homo sapiens) + Regulator of G-protein signaling 19 (Homo sapiens) (UniProt P09471+P49795); assay: RGS19 interaction with Gαo, hit retest – biochemical, single point, multiplexed bead flow cytometry, confirmation (AID 1841; in the data active = response below about 50% or above about 160%; inactive = in between;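 note: 100% = no compound control and 0% = blank background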); conditions: bead-based flow cytometry RGS19-Galphao binding; at 10 µM; actives lie on both sides
Guanine nucleotide-binding protein G(o) subunit alpha (Homo sapiens) + Regulator of G-protein signaling 19 (Homo sapiens), sequence (P09471 whole entry, looked up): as above
Guanine nucleotide-binding protein G(o) subunit alpha (Homo sapiens) + Regulator of G-protein signaling 19 (Homo sapiens), sequence (P49795 whole entry, looked up): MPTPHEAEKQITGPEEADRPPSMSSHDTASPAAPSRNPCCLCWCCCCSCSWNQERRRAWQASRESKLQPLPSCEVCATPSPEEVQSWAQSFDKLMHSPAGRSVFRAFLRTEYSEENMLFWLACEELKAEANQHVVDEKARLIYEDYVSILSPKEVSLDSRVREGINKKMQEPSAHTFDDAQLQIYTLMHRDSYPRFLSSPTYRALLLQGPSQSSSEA

[11] = rapamycin-like changes in RPL19A-GFP expression – cell-based, S. cerevisiae, multiplex flow cytometry, primary screen (AID 1862; in the data active = percent of DMSO control GFP below about 86%;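 note: lower values mimic rapamycin by blocking the RPL19A rise seen in DMSO cells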); conditions: S. cerevisiae RPL19A-GFP strain, flow cytometry fluorescence, 3 h; at 10 µM; stronger effect = lower value
[12] = TOR pathway GLN3 branch reporter MEP2-GFP changes – S. cerevisiae, multiplex flow cytometry, primary screen (AID 1867;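 active = GFP response, as percent of the DMSO control, above the screen-wide mean plus 3 SD, about 139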;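 note: median GFP channel fluorescence of barcode-gated MEP2-GFP cells measured by flow cytometry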); conditions: S. cerevisiae MEP2-GFP strain, 3 h, at 10 µM, stronger effect = higher value, 100% means same as DMSO wells
[13] = TOR pathway RTG branch CIT2 reporter changes – S. cerevisiae, GFP fusion, multiplex flow cytometry, primary screen (AID 1870;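 active = percent response above a set limit, the screen-wide mean plus 3 SD, cut at about 130% in these data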;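 note: barcoded CIT2-GFP strain pooled with four other GFP strains with rapamycin as positive control; median GFP fluorescence per well over plate mean of DMSO wells so 100% = DMSO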); conditions: S. cerevisiae CIT2-GFP expression, 3 h, at 10 µM, stronger effect = higher value
[14] = TOR pathway LAP4-GFP level changes – S. cerevisiae, multiplex flow cytometry, primary screen (AID 1873;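 active = GFP signal, as percent of the solvent control, above the screen mean plus 3 SD, about 149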); conditions: S. cerevisiae LAP4-GFP expression, 3 h, at 10 µM, stronger effect = higher value
[15] = yeast AGP1-GFP level changes, GLN3 branch – cell-based, multiplex flow cytometry, S. cerevisiae, primary screen (AID 1887;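 active = GFP signal above the screen-wide mean plus 3 SD, that is over about 124.5% of the solvent control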;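 note: AGP1-GFP fusion strain of S. cerevisiae within a five-strain barcoded multiplex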); conditions: 3 h, at 10 µM, stronger effect = higher value
[16] = hit retest on RPL19A-GFP reporter strain – cell-based, S. cerevisiae, flow cytometry, cherry picks, mother/daughter gates, confirmation (AID 2270;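 active = GFP response below 50% of the DMSO control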); conditions: 3 h, at 10 µM, stronger effect = lower value, 100 = same GFP as DMSO wells
[17] = yeast TOR pathway reporter LAP4-GFP change – cell-based, cherry picks, flow cytometry, mother/daughter gates, confirmation (AID 2271);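 note: ratio of sample to DMSO plate mean so 100% equals DMSO level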; conditions: S. cerevisiae LAP4-GFP strain, 3 h, at 10 µM, stronger effect = higher value, 100 means same as DMSO control
[18] = TOR pathway reporter MEP2-GFP, retest of hits – S. cerevisiae, flow cytometry GFP, cherry picks, confirmation (AID 2272;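 active = GFP response above 150% of the DMSO control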;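 note: ratio of well signal to plate DMSO mean so 100% equals DMSO level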); conditions: S. cerevisiae MEP2-GFP strain, 3 h, at 10 µM, stronger effect = higher value
[19] = TOR pathway CIT2 reporter hit retest – S. cerevisiae, GFP fusion, cherry picks, mother/daughter gates, confirmation (AID 2274;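 active = GFP response above 150% of the DMSO level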); conditions: S. cerevisiae CIT2-GFP strain, flow cytometry, 3 h, at 10 µM, stronger effect = higher value
[20] = reduced mouse 2C T cell binding to pMHC/ICAM-1 vesicles – MLPCN validation set, flow cytometry, LFA-1/ICAM-1 modulator project, pilot screen (AID 2523;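 active = response below a set limit, under 55% cells CD8-positive and vesicle-bound, and CD8 cells' 90th-percentile brightness under 279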;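 for vesicle binding response: mean PE anti-B7-1 fluorescence of CD8+ cells relative to row control; 100% = QL9-loaded vesicles with DMSO vehicle in the same plate row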); conditions: 2C mouse CD8+ T cells, at 7 µM, stronger effect = lower value; double positive events: measured here: CD8+/vesicle+ event percentage
[21] = measured here: daughter cell gate
[22] = measured here: mother cell gate
[23] = measured here: daughter cell gate response
[24] = measured here: mother cell gate response

CCOC(=O)NNc1cc(C(F)(F)F)ccn1
RGS16–Galpha-o binding response [1]: 148% | RGS19–Galpha-o binding response [2]: 84.9% | RGS7–Galpha-o binding response [3]: 66.9% | RGS8–Galpha-o binding response [4]: 133% | inhibition [5]: -0.7% (inactive) | binding response (% of control) [6]: 104% (inactive) | response (percent of control binding) [7]: 107% (inactive) | response (% of control binding) [8]: 104% (inactive) | binding response (% of control) [9]: 102% (inactive) | response (percent of control binding) [10]: 109% (inactive)

COc1ccc(CCNC(=O)c2cc3sccc3n2C)cc1OC
inhibition [5]: 0.7% (inactive) | binding response (% of control) [6]: 103% (inactive) | response (percent of control binding) [7]: 106% (inactive) | response (% of control binding) [8]: 103% (inactive) | binding response (% of control) [9]: 102% (inactive) | response (percent of control binding) [10]: 114% (inactive)

c1ccc2c(c1)CCOC2CNCCCN1CCCCC1 (centres undefined)
percent of DMSO control GFP [11]: 92% (inactive) | GFP response vs DMSO [12]: 142% (active) | percent response of DMSO control [13]: 126% (active) | GFP response vs DMSO [14]: 98% (inactive) | GFP response, % of DMSO [15]: 113% (inactive) | GFP response vs DMSO [16]: 101% (inactive) | GFP response vs DMSO [16, 21]: 101% | GFP response vs DMSO [16, 22]: 102% | GFP response relative to DMSO [17]: 92.6% (inactive) | GFP response relative to DMSO [17, 23]: 97.2% | GFP response relative to DMSO [17, 24]: 94.2% | GFP response vs DMSO [18]: 100% (inactive) | GFP response, % of DMSO [19]: 108% (inactive) | GFP response, % of DMSO [19, 21]: 105% | GFP response, % of DMSO [19, 22]: 113% | double positive events [20]: 52.2% | vesicle binding response [20]: 279% (inactive)

OC(CCN1CCCCC1)(c1ccccc1)c1ccccc1
percent of DMSO control GFP [11]: 92.8% (inactive) | GFP response vs DMSO [12]: 126% (inactive) | percent response of DMSO control [13]: 128% (active) | GFP response vs DMSO [14]: 86.9% (inactive) | GFP response, % of DMSO [15]: 91.9% (inactive) | GFP response vs DMSO [16]: 100% (inactive) | GFP response vs DMSO [16, 21]: 99% | GFP response vs DMSO [16, 22]: 102% | GFP response relative to DMSO [17]: 95% (inactive) | GFP response relative to DMSO [17, 23]: 97.2% | GFP response relative to DMSO [17, 24]: 95.2% | GFP response vs DMSO [18]: 100% (inactive) | GFP response, % of DMSO [19]: 96.5% (inactive) | GFP response, % of DMSO [19, 21]: 96.5% | GFP response, % of DMSO [19, 22]: 85.8% | double positive events [20]: 62.7% | vesicle binding response [20]: 152% (inactive)

O=c1[nH]cc(F)c(=O)[nH]1
percent of DMSO control GFP [11]: 90.9% (inactive) | GFP response vs DMSO [12]: 119% (inactive) | percent response of DMSO control [13]: 127% (active) | GFP response vs DMSO [14]: 77% (inactive) | GFP response, % of DMSO [15]: 104% (inactive) | GFP response vs DMSO [16]: 83.5% (inactive) | GFP response vs DMSO [16, 21]: 82.3% | GFP response vs DMSO [16, 22]: 85.4% | GFP response relative to DMSO [17]: 90% (inactive) | GFP response relative to DMSO [17, 23]: 88.8% | GFP response relative to DMSO [17, 24]: 93% | GFP response vs DMSO [18]: 101% (inactive) | GFP response, % of DMSO [19]: 88.5% (inactive) | GFP response, % of DMSO [19, 21]: 87.3% | GFP response, % of DMSO [19, 22]: 89.8% | double positive events [20]: 52.4% | vesicle binding response [20]: 223% (inactive)

CC(=O)OCC(=O)[C@H]1CC[C@H]2[C@@H]3CCC4=CC(=O)CC[C@]4(C)[C@H]3CC[C@]12C
percent of DMSO control GFP [11]: 89.1% (inactive) | GFP response vs DMSO [12]: 103% (inactive) | percent response of DMSO control [13]: 108% (inactive) | GFP response vs DMSO [14]: 73.2% (inactive) | GFP response, % of DMSO [15]: 86.3% (inactive) | GFP response vs DMSO [16]: 95.8% (inactive) | GFP response vs DMSO [16, 21]: 96.7% | GFP response vs DMSO [16, 22]: 96.5% | GFP response relative to DMSO [17]: 103% (inactive) | GFP response relative to DMSO [17, 23]: 99.3% | GFP response relative to DMSO [17, 24]: 106% | GFP response vs DMSO [18]: 97.5% (inactive) | GFP response, % of DMSO [19]: 97.8% (inactive) | GFP response, % of DMSO [19, 21]: 98.3% | GFP response, % of DMSO [19, 22]: 99.1% | double positive events [20]: 52.1% | vesicle binding response [20]: 113% (inactive)
